CHX counter = affects cycloheximide protein synthesis inhibition readout, counter-screen. max response, %. cell reporter, cycloheximide protein synthesis inhibition counterscreen. 300,000 tested, 12% active; in the data active = max response mostly above about 13%, no sharp cut-off; inactive = mostly below about 14%; also: read at 38.3 µM for the half of the compounds with a filed dose; 0% is about no effect
AmpC no deterg = inhibitors of E. coli AmpC beta-lactamase without detergent; P00811; 330,000 tested, 0.52% active; AID 485341; Potency, µM (titrated, usually from 57.1 µM), without a hit: at the top dose activity change, negative = inhibition, most hits filed as inhibitors; AmpC nitrocefin hydrolysis, absorbance 480 nm, 0.0001% Triton;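 also: potency is read from the fitted curve at half-maximal effect; plate controls were no compound for no effect and no enzyme for full effect; nearly all actives have a fitted effect of over 20% in size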
Target sequence (P00811 whole entry, looked up): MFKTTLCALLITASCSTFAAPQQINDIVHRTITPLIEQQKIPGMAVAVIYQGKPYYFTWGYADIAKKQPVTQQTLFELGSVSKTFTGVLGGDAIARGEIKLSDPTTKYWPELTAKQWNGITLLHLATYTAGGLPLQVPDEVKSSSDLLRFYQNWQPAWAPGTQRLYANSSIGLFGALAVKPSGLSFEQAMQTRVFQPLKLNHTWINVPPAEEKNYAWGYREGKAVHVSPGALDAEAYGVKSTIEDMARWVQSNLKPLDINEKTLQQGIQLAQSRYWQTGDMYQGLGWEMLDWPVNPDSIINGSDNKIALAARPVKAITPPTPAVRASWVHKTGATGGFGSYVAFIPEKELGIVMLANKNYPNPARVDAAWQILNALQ
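20 mM phosphate pH 7.0 + 0.01% (detergent screen) or 0.0001% Triton X-100; 5.3 nM AmpC reagent; cpd preinc 15 min RT; nitrocefin (800 uM stock) to start; A480 q20 s × 4 min; Activity was normalised to no-enzyme and no-compound control wells.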
AmpC inh detg = AmpC beta-lactamase inhibition with detergent present; P00811; AmpC hydrolysis of nitrocefin, absorbance 480 nm, 0.01% Triton; Potency, µM (top dose mostly 114 µM), inactives show at the highest dose activity change, negative = inhibition, most hits filed as inhibitors; 370,000 tested, 0.041% active; AID 485294;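 also: potency is read from the fitted curve at half-maximal effect; 0% = no-compound wells and -100% = no-enzyme wells; nearly all actives have a fitted effect of over 25% in size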
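AmpC (5.3 nM in the dispensed reagent) in 20 mM phosphate pH 7.0 with 0.01% (detergent screen) or 0.0001% Triton X-100 was preincubated with compounds for 15 min at room temperature. Nitrocefin was then added from an 800 uM solution, and hydrolysis was followed at 480 nm.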
SARS PLpro yeast = SARS-CoV PLP inhibition in yeast. S. cerevisiae expressing SARS-CoV PLpro, growth rescue. Potency, µM (series often up to 32.9 µM), without a hit: at the highest dose activity, positive = growth rescue, usual class: activators. 330,000 tested, 0.19% active. AID 485353; calls by dose curve; also: potency is read from the fitted curve at half-maximal effect; 0% is about no effect; nearly all actives have a fitted effect of over 55% in size
Shiga toxin inh = inhibitors of Shiga toxin in Vero cells. Vero cells, Shiga toxin protein synthesis inhibition reporter. inhibition, % at 38.7 µM. 290,000 tested, 9.2% active; in the data active = inhibition mostly above about 28%, no sharp cut-off; inactive = mostly below about 43%; also: 0% is about no effect
AMA1 RON2 block = disrupts binding of P. falciparum AMA1 to RON2; AlphaScreen AMA1-biotinylated RON2 peptide binding; Potency, µM (top dose mostly 58.2 µM), for inactives: top-dose activity change, negative = inhibition, hits mostly inhibitors; 360,000 tested, 0.2% active;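 also: potency is read from the fitted curve at half-maximal effect; 0% = vehicle wells and -100% = peptide control; nearly all actives have a fitted effect of over 45% in size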
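AMA1 (3D7) with his tag at 25 nM final met compounds first, then biotinylated RON2 peptide at 25 nM; detection used donor plus acceptor beads, 10 µg/mL apiece, read by AlphaScreen after 30 min at room temperature.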
Active calls of the source: *; ? = inconclusive; · = no result shown; + = active, no number. Shown is part of a subset that was picked to be rich in hits. Unless noted, calls follow the shape of the dose curve; as a rule, active = well fitted curve in the direction sought with a large enough effect; inconclusive = small, poorly fitted or top-dose-only effect, or another doubt; inactive = no such curve, though single readings can be large; an effect the other way counts as inactive or inconclusive.

SMILES | CHX counter | AmpC no deterg | AmpC inh detg | SARS PLpro yeast | Shiga toxin inh | AMA1 RON2 block
CCN1C(=O)/C(=C\c2ccc(-c3cccc(C(=O)OC)c3)o2)SC1=Nc1ccc(C(=O)O)cc1 | -4 | -34% | -3% | -5% | -5 | ·
CC(=O)c1cccc(NC(=O)Nc2ccccc2)c1 | 26* | -26% | -2% | 0% | 62* | 12%
CCOc1ccc(N=C2NC(=O)/C(=C/C(=O)OC)S2)cc1 | 1 | 1% | ? | -3% | 3 | 27%
Cc1ccc(NC(=O)/C(C#N)=C/c2ccc(C)o2)cc1 | · | · | 13% | · | · | ·
Cn1ccnc1C(=O)c1cccc(Br)c1 | 17* | -23% | -13% | -1% | 40* | ?
CCC(=O)N1CCN(c2ccccc2NC(=O)c2ccc(-c3cccc([N+](=O)[O-])c3)o2)CC1 | 10 | -18% | -22% | -8% | -10 | -9%
CCCC(=O)Nc1ccc(NC(=O)c2ccco2)c(OC)c1 | 28* | ? | 0% | 0% | + | 5%
COc1cccc2cc(C(=O)NCc3ccc(Cl)cc3)c(=N)oc12 | 7 | 7% | 0% | 10% | 9 | 12%
CN(C)CCNC(=S)Nc1ccc(-c2nc3ccccc3[nH]2)cc1 | 46* | -26% | 3% | -5% | 122* | 3%
CS/C(N)=N/N=C/c1cc(C)ccc1O | 38* | -15% | -2% | -3% | 61* | 124%
O=C(NC(=S)Nc1nc(-c2ccccc2)cs1)c1ccco1 | 3 | -44% | -5% | -2% | 16 | 47%
N#CCCN1CCN(C2=NC(=O)C(=C3CCCCC3)S2)CC1 | 35* | 13% | 8% | 13% | 61 | -10%
COc1ccc(-c2cc3ccc(OC(C)C(=O)O)cc3oc2=O)cc1 (centres undefined) | 13* | -16% | ? | · | 30 | 9%
O=C(NCCCCNC(=O)c1ccco1)c1ccco1 | 0 | -8% | -14% | -10% | -5 | -2%
CCC(C)C(NC(=O)OC(C)(C)C)C(=O)NC(C)C(N)=O (centres undefined) | -1 | -12% | -1% | 0% | -6 | 8%
O=C(CN1CCN(c2ccccn2)CC1)Nc1ccccc1 | 4 | -2% | -1% | 10% | 23 | -4%
COC(=O)c1c(NC(=O)C(Cl)Cl)sc2c1C(C(=O)OC)CC2 (centres undefined) | -1 | 7% | 8% | 0% | -14 | 3%
O=C(Nc1nc(-c2ccccc2)cs1)NC1CCCCC1 | 34* | -35% | -2% | -29% | 48* | -5%
O=C(Nc1cc(Oc2ccc(Cl)cc2)cc([N+](=O)[O-])c1)c1ccco1 | 47* | -36% | -4% | -37% | 74* | -24%
O=C(CSc1ncccn1)Nc1ccc2c(c1)OCO2 | · | -21% | · | 2% | · | -8%
CN1CCc2c(sc3c2C(=O)NC(c2ccc(OC(=O)c4ccc(Cl)cc4)cc2)N3)C1 (centres undefined) | · | · | 12% | · | · | ·
COc1ccc(/C=N/OCc2ccc(Br)cc2)c(OC)c1 | 30* | -45% | -8% | -4% | 31* | 36%
CCC(=O)N1CCN(c2ccc(NC(=O)c3cc4ccccc4o3)cc2Cl)CC1 | 17* | 83% | 3% | -19% | -3 | -3%
CCc1nc(NCc2ccccn2)c2oc3ccccc3c2n1 | -4 | -14% | -6% | -1% | 4 | 28%
Cc1cc(C)c2oc(C(=O)NCc3ccccc3)cc(=O)c2c1 | -3 | -7% | -13% | -2% | -6 | -2%
SMILES | CHX counter | AmpC no deterg | AmpC inh detg | SARS PLpro yeast | Shiga toxin inh | AMA1 RON2 block
CCC(=O)Oc1ccc(C(=O)Nc2ccc3c(c2)OCO3)cc1 | 46* | -2% | 9% | -3% | 108* | -11%
CCC(C)NC(=O)C(Cc1ccccc1)NS(=O)(=O)c1ccc2c(c1)oc(=O)n2C (centres undefined) | 0 | -19% | 2% | 1% | -2 | 7%
CCNC(=O)N(CC)C[C@H]1N[C@@](C)(C(=O)OC)[C@H]2C(=O)N(Cc3ccccc3)C(=O)[C@@H]12 | · | -1% | · | -3% | · | 0%
O=C(CN1CCC(NC(=O)c2cccc(F)c2)CC1)Nc1ccc(Br)cc1 | -2 | 11% | -7% | -9% | -13 | -5%
COc1ccccc1CNC(=O)COc1ccc2c(c1)CCC2 | 10 | 0% | -1% | 2% | 12 | 0%
c1cncc(CSc2ccc(-c3ccc4c(c3)OCO4)nn2)c1 | 57* | -27% | -10% | -15% | 99* | 9%
Cc1nc(N2CCN(C)CC2)c2c(C)c(C(=O)Nc3ccc(C)c(F)c3)sc2n1 | -1 | 161% | 3% | -4% | -9 | 7%
CCCCn1c(N)c(N(CCC(C)C)C(=O)Cc2ccc(S(=O)(=O)N3CCOCC3)s2)c(=O)[nH]c1=O | · | 74% | -9% | -2% | · | 4%
CCOc1ccc(CNC(=O)c2cccc(NC(=O)C3=C(C)OCCS3)c2)cc1 | 17* | -29% | 6% | 5% | 8 | -5%
CCOC(=O)Cn1nc(C)cc1NC(=O)c1ccncc1 | 7 | -13% | -1% | -4% | 24 | 1%
CCOc1ccc(Nc2nc(N)nc(CCl)n2)cc1 | 43* | -29% | -10% | -1% | 59* | 51%
CCCn1c(C)cc(/C=C(\C#N)C(=O)OCC(=O)Nc2cccc(S(N)(=O)=O)c2)c1C | · | -21% | 4% | 0% | · | -13%
CCN(CC)S(=O)(=O)c1cc(C(=O)Nc2cc(C)on2)ccc1Cl | 18 | -20% | -3% | 6% | -5 | -6%
COc1cccc(NC(=S)/C(=C(\[O-])c2ccc(C)c([N+](=O)[O-])c2)[n+]2ccccc2)c1 | 39* | -26% | -7% | -2% | 51* | 57%
COc1cc(CNCCN(C)C)c(Br)cc1OCC(=O)NCc1ccccc1 | -7 | -7% | ? | 7% | 8 | -9%
CCc1ccccc1NC(=O)c1cc(-c2cccc(O)c2)on1 | 20* | -36% | 7% | 1% | 61 | 10%
CCOc1cc(C2C(C(=O)c3ccco3)=C(O)C(=O)N2CC2CCCO2)ccc1O (centres undefined) | -5 | -7% | ? | -1% | -8 | ?
COc1cc(C2c3sc(=O)[nH]c3SC3C(=O)N(c4ccc(Br)cc4)C(=O)C32)ccc1O (centres undefined) | 8 | 10µM* | 1% | 2% | -6 | 51%
Cc1ccccc1NC(=O)Cc1nc(COC(=O)/C=C/c2ccccc2)cs1 | · | -19% | ? | 0% | · | 4%
O=C1NC(=O)/C(=C/c2ccco2)N1 | · | -1% | 8% | -23% | · | ·
COc1cc(C(=O)Oc2ccccc2/C=N/NC(=O)c2ccc(C)c(Cl)c2)cc(OC)c1OC | -2 | -43% | -11% | -9% | -10 | 19%
CCc1ccc(Nc2nnc(SCC(=O)Nc3sccc3C(N)=O)s2)cc1 | 32* | 16µM* | 5% | -21% | 62* | 13%
CC(=O)Nc1cccc(NC(=O)Cc2nc(-c3ccccc3)sc2-c2ccc(C)cc2)c1 | 20* | -41% | -4% | -2% | 130* | -24%
Cc1snc2sc(C(=O)c3ccc(Br)cc3)c(N)c12 | 27* | -15% | -5% | -4% | 28 | -2%
Cc1ccc(NC(=O)NC2CCCCCCC2)cc1 | 40* | -17% | -2% | 2% | 71* | -1%

Assay outcomes: PubChem, National Center for Advancing Translational Sciences (NCATS)
